Results taken from PubChem BioAssay (Tox21).
Where “and” joins values, the source holds several entries; their conditions need not be identical. Identical values can stand only once. Results filed as inconclusive are left out. Where a call stands in place of a potency, no number is given. Where a structure was tested more than once in an assay, its records may differ in their call. Calls of active or inactive are those of the source. The call rests on the fitted dose curve.

target: Acetylcholinesterase (Homo sapiens) (UniProt P22303); assay: Acetylcholinesterase (AChE) small molecule antagonists: colormetric cell-based qHTS assay (AID 1347395); conditions: SH-SY5Y cells AChE activity, colorimetric (Ellman); series mostly up to 115 µM; further: nearly all actives have a fitted effect of over 30% in size
Sequence (P22303 whole entry, looked up): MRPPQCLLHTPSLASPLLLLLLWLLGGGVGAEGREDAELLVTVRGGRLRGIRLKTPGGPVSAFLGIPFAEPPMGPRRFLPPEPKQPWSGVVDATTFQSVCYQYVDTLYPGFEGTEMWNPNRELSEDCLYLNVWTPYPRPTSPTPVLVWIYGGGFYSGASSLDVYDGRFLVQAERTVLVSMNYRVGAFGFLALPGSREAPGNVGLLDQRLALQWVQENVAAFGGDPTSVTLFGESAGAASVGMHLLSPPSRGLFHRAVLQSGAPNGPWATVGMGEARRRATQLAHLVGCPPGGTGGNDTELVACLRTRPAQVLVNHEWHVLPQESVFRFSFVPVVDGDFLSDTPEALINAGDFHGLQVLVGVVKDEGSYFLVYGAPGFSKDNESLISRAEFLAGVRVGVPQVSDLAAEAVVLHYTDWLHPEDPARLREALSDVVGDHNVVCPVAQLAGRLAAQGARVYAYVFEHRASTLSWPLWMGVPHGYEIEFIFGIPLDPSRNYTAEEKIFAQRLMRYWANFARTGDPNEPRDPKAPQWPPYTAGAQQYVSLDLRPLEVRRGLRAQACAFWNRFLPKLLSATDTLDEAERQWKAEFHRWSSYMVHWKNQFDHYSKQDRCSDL
Text: National Center for Advancing Translational Sciences [NCATS]
Division of Preclinical Innovation [DPI]
U.S. Environmental Protection Agency [EPA]
National Institutes of Environmental Health Sciences [NIEHS]
National Toxicology Program [NTP]
U.S. Food and Drug Administration [FDA]
Acetylcholinesterase (AChE) is the primary cholinesterase in the body that hydrolyzes a key neurotransmitter, acetylcholine. Inhibition of AChE activity can lead to neurotoxicity. The known inhibitors include organophosphorous pesticides (OP), chemical warfare agents, drugs, and various phytochemicals.
A homogenous cell-based assay using the Amplite Colormetric acetylcholinesterase assay kit (AAT Bioquest, Sunnyvale, CA) was used to evaluate the chemicals in the Tox21 10K library that inhibit AChE activity. The assay uses 5, 5-dithiobis-(2-nitrobenzoic acid) (DTNB) to quantify the thiocholine produced from the hydrolysis of acetylthiocholine by AChE from the SH-SY5Y cells.
Tox21 Assay Protocol Summary:
For the cell-based AChE assay, 2,000 SH-SY5Y cells in 4 uL/well were dispensed into black, clear-bottom 1536-well plates using a Multidrop Combi dispenser (Thermo Scientific, MA). The assay plates were incubated overnight at 37 C to allow cells to attach to the wells, followed by the transfer of 23 nL of compound or DMSO (vehicle control) by a Pintool Station (Wako Automation, CA). The plates were incubated for 30 min at 37 C and 5% CO2, followed by the addition of 4 uL of detection cocktail solution (DTNB, acetylthiocholine) into each well using a Flying Reagent Dispenser (Beckman Coulter, CA) and then 90 min incubation at 37 C.
Potency means the concentration at half of the fitted maximal effect.

SMILES	Potency
CCCCCCCCCC(CC)c1ccc(S(=O)(=O)O)cc1 (stereo not given)	inactive
CC1=C(C(=O)Nc2ccccc2)SCCO1	inactive
CC(C)Nc1ccc(Nc2ccccc2)cc1	inactive
O=NN1CCOCC1	inactive
C=CC(Cl)CCl (stereo not given)	inactive
CNC(=O)CSP(=S)(OC)OC	inactive
CCCCOCCOC(C)=O	inactive
CCOP(=O)(O)OCC (tested in a mixture with another compound)	inactive
OCCOCCO	inactive
CC(C)CON=O	inactive
CC(C)(C#N)N=NC(C)(C)C#N	inactive
CC(C)(c1ccccc1)c1ccc(O)c(C(C)(C)c2ccccc2)c1	inactive
O=C(O)CF	inactive
CC[n+]1c(-c2ccccc2)c2cc(N)ccc2c2ccc(N)cc21	31.6 µM (active) and 19.5 µM (active)
C[N+](C)(C)CC(=O)O	inactive
C=C(C)C#N	inactive
COc1ccc(C=O)cc1OC	inactive
ClCc1ccccn1	inactive
CCC1(c2ccc(N)cc2)CCC(=O)NC1=O (stereo not given)	inactive
Clc1cccc(Cl)c1	inactive

SMILES	Potency
CCOS(=O)(=O)OCC	5.03 µM (active) and inactive
CCCCCCCC[N+](C)(CCCCCCCC)CCCCCCCC	inactive
Oc1ccc(Cl)cc1Cc1ccccc1	inactive
ClC(Cl)(Cl)Br	inactive
Cc1ccc(N=CN(C)C=Nc2ccc(C)cc2C)c(C)c1	inactive
O=S(=O)(O)C(F)(F)C(F)(F)C(F)(F)C(F)(F)C(F)(F)C(F)(F)C(F)(F)C(F)(F)F	inactive
CC(C)Nc1nc(Cl)nc(NC(C)C)n1	inactive and 31.7 µM (active)
CC(C)=CC1C(C(=O)OCN2C(=O)C3=C(CCCC3)C2=O)C1(C)C (stereo not given)	inactive
CCC(=O)Nc1ccc(Cl)c(Cl)c1	inactive
CCOC(=O)c1ccccc1N	inactive
O=NN(c1ccccc1)c1ccccc1	inactive
CSc1nc(NC(C)C)nc(NC(C)C)n1	inactive
Nc1ccc([N+](=O)[O-])cc1N	inactive
O=C1CCCO1	inactive
CCCCCCCCCCCCCl	inactive
CC1CC(=O)O1 (stereo not given)	inactive
O=C(O)c1nn(Cc2ccc(Cl)cc2Cl)c2ccccc12	inactive
CCCCCCCCCc1ccc(O)cc1	inactive
[CH3][Sn]([Cl])([Cl])[Cl]	inactive
N#CC(c1ccccc1)c1ccccc1	inactive
